Data from article PMC4336329 (PLoS ONE, 2015).
About 14,000 (4.5%) of roughly 310,000 compounds showed an effect of 50% or more. The effect is printed as a negative number. Shown is part of a subset that was picked to be rich in strong results.

Molecular target: human ether-à-go-go-related gene (hERG) potassium channel (human, UniProt Q12809)
Experiment: primary screen, population patch clamp on CHO cells stably expressing hERG; higher = less effect of the substance
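Also: peak tail current of the secondary pulse compared with the same well before compound.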

Chain of human ether-à-go-go-related gene (hERG) potassium channel (Q12809 whole entry, looked up): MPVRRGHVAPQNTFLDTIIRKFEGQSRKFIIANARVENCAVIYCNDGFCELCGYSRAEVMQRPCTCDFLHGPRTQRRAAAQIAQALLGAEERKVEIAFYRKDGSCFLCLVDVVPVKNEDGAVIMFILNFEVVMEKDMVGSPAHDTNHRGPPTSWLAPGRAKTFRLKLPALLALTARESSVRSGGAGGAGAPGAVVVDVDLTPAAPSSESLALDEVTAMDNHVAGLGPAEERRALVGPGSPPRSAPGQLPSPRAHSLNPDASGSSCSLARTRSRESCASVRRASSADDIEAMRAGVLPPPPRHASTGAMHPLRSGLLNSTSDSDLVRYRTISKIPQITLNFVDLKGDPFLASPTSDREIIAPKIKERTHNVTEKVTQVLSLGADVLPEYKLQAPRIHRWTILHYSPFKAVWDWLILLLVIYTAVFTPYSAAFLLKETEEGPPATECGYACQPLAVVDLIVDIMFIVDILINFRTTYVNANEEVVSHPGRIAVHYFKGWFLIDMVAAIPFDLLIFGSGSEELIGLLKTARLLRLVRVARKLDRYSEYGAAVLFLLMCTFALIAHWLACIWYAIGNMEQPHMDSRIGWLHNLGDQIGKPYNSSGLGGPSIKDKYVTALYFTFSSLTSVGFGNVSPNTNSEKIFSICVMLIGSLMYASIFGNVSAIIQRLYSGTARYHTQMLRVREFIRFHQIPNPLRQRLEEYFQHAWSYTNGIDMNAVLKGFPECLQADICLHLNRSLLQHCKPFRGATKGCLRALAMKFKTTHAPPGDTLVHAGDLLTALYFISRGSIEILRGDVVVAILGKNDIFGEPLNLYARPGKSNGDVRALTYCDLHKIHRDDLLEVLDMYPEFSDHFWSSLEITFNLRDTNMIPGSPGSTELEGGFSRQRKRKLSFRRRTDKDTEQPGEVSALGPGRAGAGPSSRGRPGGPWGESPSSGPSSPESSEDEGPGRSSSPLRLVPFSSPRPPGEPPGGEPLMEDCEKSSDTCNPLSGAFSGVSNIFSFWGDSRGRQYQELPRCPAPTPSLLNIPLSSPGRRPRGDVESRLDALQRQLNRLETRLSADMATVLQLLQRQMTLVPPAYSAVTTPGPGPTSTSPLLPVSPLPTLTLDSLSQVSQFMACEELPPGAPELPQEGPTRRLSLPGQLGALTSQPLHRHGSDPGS

In order of rising “hERG current change (%, negative = inhibition) at 10uM” value:
1. COc1ccc(NC(=O)CN2CCN(CC(=O)Nc3ccc(F)cc3)CC2)cc1Cl  -80.5%
2. COc1ccc(NC(=O)CN2CCN(CC(=O)Nc3ccc(F)cc3)CC2)c(OC)c1  -80.4%
3. COc1cccc(NC(=O)CN2CCN(CC(=O)Nc3ccc(F)cc3)CC2)c1  -80.3%
4. CCOc1ccc(NC(=O)CN2CCN(CC(=O)Nc3ccc(OC)cc3OC)CC2)cc1  -74.2%
5. COc1ccc(CN2CCN(Cc3ccc(C(F)(F)F)cc3)CC2)c(OC)c1.O=C(O)C(=O)O  -74.1%
6. CCOc1ccc(NC(=O)CN2CCN(CC(=O)Nc3ccccc3OC)CC2)cc1  -74.1%
7. COc1ccc(CN2CCN(Cc3ccc(C)cc3)CC2)c(OC)c1.O=C(O)C(=O)O  -70.3%
8. COc1ccc(CN2CCN(Cc3ccc(C(F)(F)F)cc3)CC2)cc1.O=C(O)C(=O)O  -65.7%
9. COc1cc(CN2CCN(C(O)(c3ccccc3)c3ccccc3)CC2)cc(OC)c1OC.O=C(O)C(=O)O  -55.1%
10. COc1cc(CN2CCN(C(=O)c3ccc(-c4ccccc4)cc3)CC2)cc(OC)c1OC.O=C(O)C(=O)O  -54.7%
11. COc1cc(CN2CCN(Cc3ccc(C(F)(F)F)cc3)CC2)cc(OC)c1OC.O=C(O)C(=O)O  -54.1%
12. COc1cc(OC)c(OC)cc1CN1CCN(Cc2ccc(C(F)(F)F)cc2)CC1  -42.3%
13. CCOc1ccc(C(NC(=O)c2ccco2)c2ccc(OC)c(OC)c2)cc1 (stereo not shown)  -39.9%
14. COc1cccc(C(=O)N2CCN(Cc3ccc(OC)cc3OC)CC2)c1.O=C(O)C(=O)O  -38.9%
15. COc1ccccc1NC(=O)CN1CCN(CC(=O)Nc2ccc(S(N)(=O)=O)cc2)CC1  -27.8%
16. COc1ccccc1NC(=O)CN1CCN(CC(=O)Nc2ccc(OCc3ccccc3)cc2)CC1  -25.1%
17. Cc1ccc(S(=O)(=O)N(C)C)cc1NC(=O)COC(=O)c1c(-c2ccccc2)noc1C  -24.8%
18. COc1ccc(C(=O)C2CCN(CC(=O)Nc3ccc(OC)cc3OC)CC2)cc1  -18.1%
19. CCOC(=O)N1CCN(CC(O)COc2c(C)cc(C)cc2C)CC1.Cl (stereo not shown)  -18%
20. COc1cccc(NC(=O)CN2CCN(c3ccc(F)cc3)CC2)c1  -17%
21. O=C(Nc1cccnc1)c1ccccc1-c1nc(-c2ccccc2F)no1  -16.4%
22. COc1cc(CN2CCN(C(=O)COc3ccccc3)CC2)cc(OC)c1OC  -14.1%
23. O=S(=O)(NCC1CCN(S(=O)(=O)c2ccccc2)CC1)c1ccccc1  -9.78%
24. COc1cccc(NC(=O)CN2CCN(c3ccccc3F)CC2)c1  -9.18%
25. CCc1cccc(NC(=O)CNC(=O)N2CC(=O)Nc3ccccc32)c1  -8.55%
26. COc1ccc(NC(=O)CN2CCc3ccccc3C2)c(OC)c1  -6.9%
27. COc1ccc(NC(=O)CN2CCN(c3ccc(F)cc3)CC2)cc1Cl  -5.96%
28. COc1cc(CN2CCN(S(=O)(=O)c3ccc(F)cc3)CC2)cc(OC)c1OC.O=C(O)C(=O)O  -5.89%
29. COc1cccc(CN2CCN(C(=O)c3ccc(-c4ccccc4)cc3)CC2)c1OC.O=C(O)C(=O)O  -5.41%
30. N#C/C(=C/c1ccc(N2CCCCCC2)o1)c1ccc(Cl)cc1  -3.68%
31. CCCCc1nnc(NC(=O)C23CC4CC(CC(NC(C)=O)(C4)C2)C3)s1  -1.81%
32. COc1ccc(NC(=O)CN2CCN(S(=O)(=O)c3ccc(F)cc3)CC2)cc1Cl  -1.67%
33. Cc1ccc(C2N(c3ccc(Cl)cc3)C(=O)N3CCCN23)cc1 (stereo not shown)  -1.05%
34. FC(F)(F)c1ccc(CN2CCN(Cc3ccco3)CC2)cc1.O=C(O)C(=O)O  0.168%
35. O=C(Nc1cccc(S(=O)(=O)N2CCOCC2)c1)c1ccccc1[N+](=O)[O-]  0.195%
36. CS(=O)(=O)N1CCN(Cc2ccc(C(F)(F)F)cc2)CC1.O=C(O)C(=O)O  0.441%
37. Cn1c2ccccc2c(=O)c2ccc(F)cc21  0.557%
38. COc1cc(NC(=O)c2ccc(Cl)cc2)c(Cl)cc1NC(=O)c1cccnc1  1.74%
39. O=c1ccc(-c2ccccc2)nn1Cc1ccc(Cl)cc1  2.52%
40. COc1cc(CN2CCN(C(=O)c3cccc4ccccc34)CC2)cc(OC)c1OC.O=C(O)C(=O)O  4.24%
41. COc1ccccc1C1CCN(c2ccc(CO)cc2[N+](=O)[O-])CC1  4.52%
42. O=C(Nc1cccc2ccccc12)c1cnsn1  5.58%
43. COc1ccc(-c2cc(C(=O)N3CCCC3)c3ccccc3n2)cc1OC  5.86%
44. COc1cc(CN2CCN(C(=O)c3ccccc3F)CC2)cc(OC)c1OC.O=C(O)C(=O)O  6.56%
45. COC(=O)c1c(C(=O)OC)c2ccccn2c1C(=O)c1ccccc1  6.74%
46. Cc1ccc(NC(=O)CSC(N)=O)cc1Cl  7.5%
47. COCCNC(=O)Cn1nc(-c2ccc(C)cc2)ccc1=O  8.83%
48. CCc1nc(SCC(=O)Nc2nnc(CC)s2)c2c(C)c(C)sc2n1  8.99%
49. N#Cc1nc(-c2ccccc2)oc1N1CCC(C(N)=O)CC1  9.26%
50. O=C(CSc1nc2ncc(Cl)cc2[nH]1)Nc1cccc(F)c1  12.8%
51. COc1cc(CN2CCCCCC2)cc(OC)c1OC.O=C(O)C(=O)O  13.8%
52. O=C(NC(=S)NC1CCS(=O)(=O)C1)c1ccccc1 (stereo not shown)  14.6%
53. Nc1cc(=O)[nH]c(N)n1  15.9%
54. COc1ccc(N2Cc3ccccc3C2=O)cc1  16.2%
55. COc1ccc(NC(=O)CN2CCN(c3nc(-c4ccc(F)cc4)cs3)CC2)c(OC)c1  20.7%
